# Source: PubChem BioAssay
# The sample as a whole holds a higher share of hits than the screen did.
# Vaccinia Venus: qHTS for Stage-Specific Inhibitors of Vaccinia Orthopoxvirus: Venus Reporter Primary qHTS. 330,000 tested, 0.46% active. Vaccinia virus Venus reporter expression, fluorescence. Potency, µM (top dose mostly 36.5 µM), for the others: top-dose activity change, negative = inhibition, usual class: inhibitors; calls by dose curve; tested in A549 cells; note: potency is the fitted concentration of half-maximal effect; % is set by controls: 0 for no effect and ±100 for the full control effect; nearly all actives have a fitted effect of over 30% in size
# VACV mCherry inh: qHTS for Stage-Specific Inhibitors of Vaccinia Orthopoxvirus: mCherry Reporter Primary qHTS; 310,000 tested, 0.63% active; Vaccinia virus mCherry reporter infection, fluorescence; Potency, µM (top dose mostly 36.5 µM), for inactives: at the highest dose activity change, negative = inhibition, actives largely listed as inhibitors; calls by dose curve; tested in A549 cells; note: potency is the fitted concentration of half-maximal effect; % is set by controls: 0 for no effect and ±100 for the full control effect; nearly all actives have a fitted effect of over 35% in size
# Cycloheximide cs: Cycloheximide Counterscreen for Small Molecule Inhibitors of Shiga Toxin | cell reporter, cycloheximide protein synthesis inhibition counterscreen | max response, % | 300,000 tested, 12% active | AID 2314, 2010; in the data active = max response mostly above about 13%, no sharp cut-off; inactive = mostly below about 14%; note: read at 38.3 µM for the half of the compounds with a filed dose; 0% is about no effect
# Lassa entry inh: qHTS for Inhibitors of binding or entry into cells for Lassa Virus. Lassa virus pseudotype entry inhibition, cell reporter. Potency, µM (highest dose often 37.9 µM), for the others: at the highest dose activity change, negative = inhibition, actives largely listed as inhibitors. 300,000 tested, 1.2% active. AID 540256, 2011; calls by dose curve; tested in HEK293 cells; note: potency is the fitted concentration of half-maximal effect; % is set by controls: 0 for no effect and ±100 for the full control effect; nearly all actives have a fitted effect of over 50% in size
# Shiga toxin inh: A qHTS for Small Molecule Inhibitors of Shiga Toxin; 290,000 tested, 9.2% active; AID 2315, 2010; inhibition, % at 38.7 µM; Vero cells, Shiga toxin protein synthesis inhibition reporter; in the data active = inhibition mostly above about 28%, no sharp cut-off; inactive = mostly below about 43%; note: 0% is about no effect
# Marburg entry inh: qHTS for inhibitors of binding or entry into cells for Marburg Virus. Marburg virus pseudotyped entry inhibition, cell reporter. Potency, µM (top dose mostly 37.8 µM), without a hit: top-dose activity change, negative = inhibition, actives largely listed as inhibitors. 300,000 tested, 1.8% active; calls by dose curve; tested in HEK293 cells; note: potency is the fitted concentration of half-maximal effect; % is set by controls: 0 for no effect and ±100 for the full control effect
# Active calls of the source: *; i = inactive; ? = inconclusive; nt = no result given; [ ] = dose if it differs, or a comment.
SMILES,Vaccinia Venus,VACV mCherry inh,Cycloheximide cs,Lassa entry inh,Shiga toxin inh,Marburg entry inh
Cc1ccc(NC(=O)c2ccc3nccnc3c2)c(C)c1,-7%,i,23*,2%[46.1 µM],31*,?
COc1ccc(OC)c(/C(C)=N/Nc2ccc(C(=O)O)cc2)c1,-10%,-9%,38*,30%[46.1 µM],55*,20%[46.1 µM]
CCC(CC)Nc1ccc(C(CC(N)=O)NC(=O)c2ccccc2)cc1[N+](=O)[O-] (stereo unspecified),-18%,-4%,-3,nt,-2,nt
COc1ccc(-c2csc(NC(=O)C3CCN(c4ncnc5sc(C)c(C)c45)CC3)n2)cc1OC,?,-18%,nt,2µM*,nt,4µM*
C=CCN1c2ccccc2[C@]23CCC(=O)N(Cc4cc(OC)c(OC)c(OC)c4)C2=NC(C(=O)OC)=C(C(=O)OC)[C@H]13,nt,nt,nt,nt,nt,-7%[14.2 µM]
O=C(CSc1ncnc2ccccc12)Nc1ccc2c(c1)OCCO2,-25%,-21%,31*,11%,63,-23%[46.1 µM]
O=C(NC(=S)Nc1ccccc1N1CCCCC1)c1cccs1,-12%,i,1,4%,-14,-10%
Cc1cccc(C(=O)NCc2cn3cccc(C)c3n2)c1,-5%,-11%,nt,-22%[46.1 µM],nt,?
CC(C)C(OC(=O)c1nsc(Cl)c1Cl)C(=O)NCc1ccccc1 (stereo unspecified),5%,i,-1,-12%[46.1 µM],-4,3%[46.1 µM]
O=C(CCNC(=O)c1ccc([N+](=O)[O-])cc1)NCCC1=CCCCC1,-1%,-2%,nt,-22%,nt,0%[46.1 µM]
O=C(Cc1ccccc1)Nc1nnc(SCC(=O)NC2CCCC2)s1,0%,10%,-5,-10%,-3,12%[46.1 µM]
CCN(CC)C(=O)CSc1nc2c(sc(=S)n2CC)c(=O)n1-c1ccccc1,nt,nt,-5,-12%,-10,-10%
O=C(CN1C(=O)c2ccccc2S1(=O)=O)c1ccc(OC(F)F)cc1,2%,-9%,-5,0.89µM*,-15,1.3µM*
O=C(Nc1cccc(C(F)(F)F)c1)Nc1nnc([C@@H]2C[C@H](O)[C@@H](CO)O2)s1,-6%,-5%,nt,nt,nt,nt
O=S(=O)(Nc1cc(F)ccc1F)c1ccc2[nH]c3c(c2c1)CCCCC3,-5%,-11%,nt,4%[46.1 µM],nt,nt
CC1(C)Cc2nc3sc4c(N(CCO)CCO)nnnc4c3cc2CO1,4%,i,29*,9%[46.1 µM],78*,12%[46.1 µM]
CCc1nnc(NS(=O)(=O)c2ccc(N/C=C\C(=O)c3ccc(F)cc3)cc2)s1,-9%,-10%,47*,nt,66*,nt
O=C(Nc1cccc(F)c1)c1sc(Cl)nc1-c1ccccc1,-24%,?,-2,-2%,-6,6%
Cc1cc(NC(=O)/C=C/c2ccccc2Cl)n(-c2nc3ccccc3[nH]2)n1,-14%,i,14*,?,1,?
CC(Sc1nnc(-c2cccnc2)n1-c1ccccc1F)C(=O)N1CCCc2ccccc21 (stereo unspecified),nt,nt,17*,nt,-10,-1%
O=c1ccnc(NCCc2ccccc2)[nH]1,-15%,nt,29*,5%,48,17%
COc1ccc(/C=C/c2nc3ccccc3n2Cc2ccccc2OC)cc1,-12%,-4%,69*,?,106*,?
O=C(CSc1nnc(-c2c[nH]c3ccccc23)n1CC1CCCO1)Nc1ccc2c(c1)OCCO2 (stereo unspecified),-4%,nt,7,-10%,-4,3%
COCC(=O)Nc1ncc(S(=O)(=O)c2ccc([N+](=O)[O-])cc2)s1,-30%,?,13,15%,-17,-1%
CCCCCC(=O)N1CC2(C)CN(C(=O)CCCCC)CC(C)(C1)C2=O,-8%,-13%,-1,-2%,-10,?
SMILES,Vaccinia Venus,VACV mCherry inh,Cycloheximide cs,Lassa entry inh,Shiga toxin inh,Marburg entry inh
O=C(c1cccc2ccccc12)C1CCCN(C(=O)CCc2cnccn2)C1 (stereo unspecified),-11%,i,15*,-13%[46.1 µM],14,8%[46.1 µM]
O=C(O)[C@@H](O)c1ccco1,nt,nt,nt,nt,nt,-11%
COc1ccc(-c2cc(C(=O)N3CCCC3)c3ccccc3n2)cc1,nt,nt,36*,nt,45*,nt
Cc1ccccc1NC(=O)CC1SC(=O)N(c2ccccc2)C1=O (stereo unspecified),13%,4%,47*,2%,64*,21%
Cc1c(C(=O)Nc2ccccn2)oc2c(Cl)cccc12,-11%,i,nt,7%[46.1 µM],nt,?
O=C(Nc1ccc(S(=O)(=O)N2CCCCC2)cc1)C1CCCN(C(=O)c2ccc(Cl)cc2)C1 (stereo unspecified),?,?,-4,0.29µM*,7,?
COc1ccc(N2CC(NC(=O)C3CCCC3)CC2=O)cc1 (stereo unspecified),-7%[7.34 µM],-10%[7.34 µM],nt,-6%[46.1 µM],nt,nt
COc1ccccc1N1CCN(C(=O)c2cccc(S(=O)(=O)N3c4ccccc4CC3C)c2)CC1 (stereo unspecified),-22%,i,nt,?,nt,?
O=C(CN1C(=O)c2ccccc2S1(=O)=O)c1ccc(Cl)cc1Cl,-10%,i,nt,0.56µM*,nt,0.28µM*
COc1ccccc1NC(=O)CCC(=O)c1ccc(-c2ccccc2)cc1,-12%,-9%,11,0%,-5,4%
CN(C)c1cccc(C(=O)n2cc(C(=O)c3cc(F)ccc3O)cn2)c1,-10%,i,20,-7%,97*,-1%
COc1ccc(S(=O)(=O)Cc2ccc(C(=O)NCc3cccs3)o2)cc1,-7%,-2%,-2,nt,-8,nt
O=C(COC(=O)CNC(=O)c1ccccc1)NC1CCCC1,6%,-7%,nt,-13%,nt,1%[46.1 µM]
CCOc1ccc(C(=O)NCc2nc3cccnc3n2Cc2ccc(F)cc2)cc1OCC,-6%,-12%,nt,-17%[46.1 µM],nt,nt
Cc1csc(NC(=O)CSc2nnc(-c3ccoc3C)o2)n1,nt,nt,41*,?,70*,-5%
O=C(NCCCN1CCCC1=O)Nc1ccc(Br)cc1Cl,nt,nt,28*,nt,38*,nt
Cc1ccc(CN2CCSc3ccc(C(=O)NCC(C)c4ccccc4)cc32)cc1 (stereo unspecified),-4%,-17%,nt,-21%[46.1 µM],nt,?
CCCn1c(NCc2ccco2)nc2ccccc21,-8%,-8%,1,-18%[14.3 µM],-10,-1%
COc1cccc2c1C(=O)c1c(O)c3c(c(O)c1C2=O)C[C@@](O)(C(=O)CO)C[C@@H]3O[C@H]1C[C@H](N)[C@H](OC2CCCCO2)[C@H](C)O1 (stereo partly specified),441%,311%,nt,1.1µM*,nt,1.3µM*
Cc1cc(C(=O)N/N=C/c2ccc[nH]2)n[nH]1,-9%,i,16*,7%,36*,-2%[46.1 µM]
O=c1cc2[nH]c3ccccc3c(=O)n2nc1-c1ccccc1,-11%,-13%,25*,-2%,64,?
COC(=O)Nc1nnc(-c2ccccc2OC)s1,?,-8%,38*,?,74*,?
CCN(CC)c1ccc(/C=C(/C#N)C(=O)NC(C)C)o1,-9%,-11%,26*,-7%,60*,28%[46.1 µM]
Cc1ccc(OCC(=O)NCCO)c(Br)c1,-3%,-2%,31*,2%,29,-7%[46.1 µM]
OC(c1ccc(F)c(F)c1)c1ncc(-c2ccccc2F)[nH]1 (stereo unspecified),-2%,-7%,nt,nt,nt,nt
Cc1ccc(-c2nnn(CC(=O)N3CCCCC3)n2)o1,-9%,-21%,18*,nt,71*,nt
